High-throughput results from PubChem BioAssay.
In the library only some 19% were active in any assay of this set; here they are far more common.
DT40 TDP1 CPT = growth inhibition of DT40 Tdp1-/-;hTDP1 cells with camptothecin (screen for TDP1 inhibitors). chicken DT40 Tdp1-/-;hTDP1 cells + 20 nM CPT, ATP luminescence, 48 h. Potency, µM (series often up to 46.2 µM), hits mostly inhibitors. 12% of 420,000 active. AID 686979; note: nearly all actives have a fitted effect of over 55% in size
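Chicken DT40 Tdp1-/- cells complemented with human TDP1, 400 cells/well, exposed to compounds plus 20 nM camptothecin for at least 48 h at 37 C; viability read as ATP content by CellTiter-Glo luminescence.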
HT1080-NT tox = kills 2HG-producing HT-1080-NT fibrosarcoma cells; HT-1080-NT fibrosarcoma viability, CellTiter-Glo ATP luminescence, 48 h; Potency, µM (doses to about 46.1 µM), hits mostly cytotoxic; 1.6% of 360,000 active; AID 686970;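 note: NT is the 2HG producing partner of a matched IDH1 knockdown line; nearly all actives have a fitted effect of over 55% in size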
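HT-1080-NT fibrosarcoma cells (2HG-overproducing), 750 cells/well in RPMI with 5% FBS, dosed after 2 h and incubated 48 h at 37C. CellTiter-Glo luminescence normalized to DMSO and no-cell wells; concentration-response curves fitted and classed.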
HT1080 IDH1KD tx = toxicity to HT-1080 IDH1 knockdown cells (counter line); HT-1080 IDH1 knockdown viability, ATP luminescence, 48 h; Potency, µM (doses to about 46.1 µM), actives largely listed as cytotoxic; 2% of 360,000 active; AID 686971
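% activity derives from luminescence (CellTiter-Glo), normalised to DMSO and no-cell wells. HT-1080-IDH1KD cells, 750/well, had 48 h compound exposure at 37 °C.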
TDP1 cell noCPT = qHTS for Inhibitors of human tyrosyl-DNA phosphodiesterase 1 (TDP1): qHTS in cells in absence of CPT. DT40 Tdp1-/- hTDP1 cells, no CPT, ATP luminescence, 48 h. Potency, µM (titrated, usually from 46.2 µM), most hits filed as inhibitors. 15% of 420,000 active. AID 686978, 2013; note: nearly all actives have a fitted effect of over 55% in size
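Chicken DT40 Tdp1-/- cells stably complemented with human TDP1 were seeded at 400 cells/well with DMSO in place of 20 nM camptothecin. After compound pinning, cells grew at least 48 hr at 37 °C; viability read by CellTiter-Glo luminescence.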
IL1B secr inh = blocks inflammasome-driven IL-1 beta release | THP-1 LPS/ATP IL-1B secretion, AlphaLISA, 16 h; active compounds read low | activity change, % at 57.5 µM | 4.7% of 360,000 active; in the data active = activity change below about -50%; inconclusive = mostly about -30% to -49%
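Secreted IL-1B measured by AlphaLISA bead assay after 16 h compound exposure of THP-1 cells; compounds (final up to 57.5 uM) added 1 h before LPS (250 ng/mL) and ATP (1.25 mM) stimulation; lower signal means less secretion.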
Numbers stand for hits; – = inactive; ? = inconclusive; · = no result shown; [ ] = remark or other dose. Unless noted, calls come from the whole dose curve; as a rule, active = well fitted curve in the direction sought with a large enough effect; inconclusive = small, poorly fitted or top-dose-only effect, or another doubt; inactive = no such curve, though single readings can be large; an effect the other way counts as inactive or inconclusive.

SMILES | DT40 TDP1 CPT | HT1080-NT tox | HT1080 IDH1KD tx | TDP1 cell noCPT | IL1B secr inh
COc1ccccc1CNC(=O)CN(c1ccc(C)cc1)S(=O)(=O)c1c(C)n[nH]c1C | – | – | – | – | –
O=C1CC(c2cccnc2)c2cc3c(cc2N1)OCCO3 (stereo not drawn) | – | – | – | – | –
Cc1cccc(NC(=O)C2c3ccccc3Oc3ccccc32)n1 | 15µM | – | – | ? | –
COC(=O)CC(=O)CSc1nc2c(cc1C#N)CCC2 | 18.4µM | ? | ? | ? | –
CCCCNC(=O)C1(C)CCN1C(=O)c1ccncc1 (stereo not drawn) | – | – | – | – | –
CCCC(=O)Nc1ccc(N2CCOCC2)cc1 | – | – | – | – | –
CCc1cccc(NC(=O)CCc2c(C)nn(-c3ccc(N4CCOCC4)nn3)c2C)c1 | ? | – | – | ? | –
O=C(NCCc1ccc(Cl)cc1)c1cnc2sc(N3CCCC3)nn2c1=O | 6.51µM | · | · | 4.11µM | ·
Cc1ccc(CNC(=O)COC(=O)c2ccc(S(=O)(=O)NCc3ccco3)cc2)cc1 | – | –[9.24 µM] | – | – | –
O=c1[nH]c(SCc2cccc(Cl)c2)nc2ccccc12 | ? | – | – | – | –
Cc1ccccc1S(=O)(=O)N1C[C@H]2CON(C)[C@H]2C[C@H]1c1cccc(-c2ccccc2)c1 | ? | – | – | 23µM | –
CN(CC(=O)Nc1c(Cl)cccc1Cl)C(=O)CNC(=O)c1ccco1 | – | – | – | – | –
Cc1cc(NC(=O)/C=C/c2ccc(F)cc2)n(-c2nc3ccccc3[nH]2)n1 | ? | – | – | 14.6µM | –
COc1ccc(-c2sc3ccc(OC)cc3c2-c2ccc(O)cc2)cc1 | ? | ? | ? | ? | -63.0
CCN1C(=O)/C(=C\c2ccncc2)SC1=S | – | – | – | – | –
O=C(C1CCCO1)N1CCN(S(=O)(=O)c2cc(F)ccc2F)CC1 (stereo not drawn) | – | – | – | – | –
CCOC(=O)C1=C(O)c2ccccc2C(=O)/C1=C\c1ccc(C)cc1 | 5.8µM | ? | 18.4µM | 5.8µM | –
CC(=O)c1ccc(S(=O)(=O)N2CCN(C(=O)c3ccc(-n4nc(C)c(Cl)c4C)cc3)CC2)cc1 | 16.4µM | – | – | 13µM | –
CC1CC(C)CN(C(=O)c2ccc3ccccc3c2)C1 (stereo not drawn) | ? | – | – | ? | -51
COc1cccc(CNc2nn[nH]n2)c1OC | – | – | – | – | –
CN(C(=O)CSc1nnc(-c2ccc(F)cc2)n1C)C1CCS(=O)(=O)C1 (stereo not drawn) | – | – | – | – | –
COc1ccc(OCC(=O)N/N=C/c2cccc3cccnc23)cc1 | ? | ? | ? | ? | –
CCOC(=O)C1CCN(C(=O)Cn2ncc3c4ccccc4n(Cc4ccccc4F)c3c2=O)CC1 | 3.3µM | · | · | 4.6µM | ·
COC(=O)c1ccc(C(=O)N(C)C2CCCN(Cc3ccccc3F)C2)nc1 (stereo not drawn) | – | – | – | – | –
CCOc1ccccc1N(CC)C(=O)c1nn(C)c2c1CSc1ccccc1-2 | 26µM | – | – | ? | –
SMILES | DT40 TDP1 CPT | HT1080-NT tox | HT1080 IDH1KD tx | TDP1 cell noCPT | IL1B secr inh
CCOc1ccccc1N1CCN(C(=S)NC(=O)C23CC4CC(CC(C4)C2)C3)CC1 | 18.4µM | – | – | 16.4µM | –
Cc1cccc2nc(-c3cccnc3)c(Nc3ccc(C(C)C)cc3)n12 | ? | · | · | 16µM | ·
O=S(=O)(c1ccc(F)cc1)N1CCCNCC1 | – | – | – | – | –
CCCCOc1ccc(C(C)NC(=O)C2CCCN(S(=O)(=O)CCC)C2)cc1 (stereo not drawn) | 12µM | – | – | 16µM | –
CC(=O)Nc1ccc(Nc2nnc(-c3ccc(O)cc3)c3ccccc23)cc1 | – | – | – | – | –
Cc1cc(C(=O)NNC(=O)c2ccc(F)cc2)c(C)s1 | – | – | – | – | –
CCn1c(SCC(=O)c2ccccc2)nc2sc3c(c2c1=O)CCN(C)C3 | 23µM | – | – | 21µM | –
COc1ccc(CCNC(=O)C2CCN(Cc3nc(-c4ccc(Cl)cc4)oc3C)CC2)cc1OC | – | – | – | ? | –
COc1ccc(CC(=O)NCC(=O)NCc2cc(=O)n(C)c(=O)n2C)cc1 | – | – | – | – | –
O=S(=O)(c1cccc(F)c1)N1CCN(Cc2ccc3c(c2)OCO3)CC1 | – | – | – | – | –
CCN(CC)S(=O)(=O)c1ccc(N2CCN(S(=O)(=O)c3ccc4c(c3)OCCO4)CC2)nc1 | 20.6µM | – | – | ? | –
CC(=O)Nc1ccc2nc(SCC(=O)NCCOc3ccccc3)sc2c1 | 15µM | – | – | 15µM | –
Cc1cc(C)c(NC(=O)CCCN2C(=O)COc3ccc(C)cc32)c(C)c1 | ? | · | · | 16µM | ·
COc1ccc(-c2noc(Cn3c(=O)c4ccccc4n(CC(=O)Nc4cccc(C(F)(F)F)c4)c3=O)n2)cc1 | ? | · | · | 16µM | ·
Cn1cc(S(=O)(=O)N2CCCC2)cc1C(=O)Nc1ccc(C(F)(F)F)cc1 | 29.1µM | · | · | ? | ·
CC(=C\c1ccccc1)/C=C1/SC(=S)N(CC(=O)O)C1=O | – | · | · | – | ·
CCN(CC)C(=O)C1CCN(Cc2ccc(OCc3ccccc3)cc2)CC1 | – | – | – | – | -57
CCOC(=O)N1CCN(c2c(NCc3ccc(Cl)cc3)c(=O)c2=O)CC1 | 4.1µM | ? | 5.8µM | 5.8µM | –
COc1ccc(-c2cn3nc(N4CCCC(C(=O)Nc5ccc(Cl)cc5C)C4)sc3n2)cc1 (stereo not drawn) | ? | · | · | – | ·
COc1ccc(N2CC(C(=O)Nc3ccncc3)CC2=O)cc1 (stereo not drawn) | – | – | – | – | –
O=C(Cc1ccc([N+](=O)[O-])cc1)Nc1cc(C(F)(F)F)cc(C(F)(F)F)c1 | 4.11µM | – | ? | 6.51µM | ·
O=C(CNC(=O)c1ccco1)OCC(=O)c1ccc(Cl)cc1 | – | – | – | – | –
CCCc1cc(C(=O)Nc2cc(OC)ccc2OC)cs1 | – | – | – | – | –
S=C(Nc1ccccc1Cl)NC1CCN(Cc2ccccc2)CC1 | 21µM | – | – | 18µM | –
CCCCn1c(=O)c(CCC(=O)OCC(=O)Nc2ccc(F)c(Cl)c2)nc2ccccc21 | – | – | – | – | –
COc1ccccc1CNC(=O)c1cccc(N2CCCS2(=O)=O)c1 | – | · | · | ? | ·
